Screening results (PubChem BioAssay)
GPR151 ag = human GPR151 activation; Q8TDV0; PathHunter beta-arrestin GPR151 cells, luminescence; activation, % at 11.2 µM; 650,000 tested, 1% active; in the data active = activation above about 4.9%;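 also: 0% = median of compound wells and 100% = cells with positive control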
FBW7 activator = activators of human E3 ligase FBW7. 650,000 tested, 0.13% active. AID 1259310. Q969H0. normalized activity (activation), % at 26.1 µM. AlphaScreen FBW7–phospho-cyclin E peptide binding, activator screen; in the data active = normalized activity above about 1.9%;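 also: purified mutant Fbw7 with reduced substrate affinity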
Target sequence (Q969H0 whole entry, looked up): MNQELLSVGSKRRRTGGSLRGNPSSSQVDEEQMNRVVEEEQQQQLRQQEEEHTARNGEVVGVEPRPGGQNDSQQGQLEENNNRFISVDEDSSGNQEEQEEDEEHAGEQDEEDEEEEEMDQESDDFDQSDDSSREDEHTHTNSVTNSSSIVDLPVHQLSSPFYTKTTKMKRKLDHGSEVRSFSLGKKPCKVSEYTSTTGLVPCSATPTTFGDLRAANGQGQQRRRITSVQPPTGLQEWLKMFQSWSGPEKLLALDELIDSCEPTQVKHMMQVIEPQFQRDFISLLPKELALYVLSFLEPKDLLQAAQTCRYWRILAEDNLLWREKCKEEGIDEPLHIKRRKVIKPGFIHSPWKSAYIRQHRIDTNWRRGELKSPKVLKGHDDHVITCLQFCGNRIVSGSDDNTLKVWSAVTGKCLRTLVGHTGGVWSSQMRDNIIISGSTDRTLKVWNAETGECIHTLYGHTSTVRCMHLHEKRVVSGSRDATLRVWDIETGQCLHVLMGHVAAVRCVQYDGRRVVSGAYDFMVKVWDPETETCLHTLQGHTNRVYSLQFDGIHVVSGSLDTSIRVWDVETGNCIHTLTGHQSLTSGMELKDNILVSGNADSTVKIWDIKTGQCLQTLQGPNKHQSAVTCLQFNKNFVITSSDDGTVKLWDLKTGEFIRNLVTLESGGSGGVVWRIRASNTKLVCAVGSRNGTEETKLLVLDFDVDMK
MITF inh = blocks human microphthalmia-associated transcription factor; AlphaScreen MITF homodimerization, bead proximity signal; inhibition, % at 2.6 µM; 650,000 tested, 0.91% active; AID 1259374; in the data active = inhibition above about 50%;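 also: 0% = vehicle wells with protein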
TEAD-YAP inh = TEAD-YAP interaction inhibition; HEK-TIYL cells, TEAD-Gal4/YAP UAS-luciferase luminescence; inhibition, % at 9.12 µM; 640,000 tested, 1.4% active; AID 1259422; in the data active = inhibition above about 32%;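 also: 0% = median of test compound wells and 100% = reference inhibitor wells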
MITF inh conf = human MITF inhibition, confirmation; shares compounds with MITF inh; AlphaScreen MITF homodimerization, biotin/His-MITF beads; inhibition, % at 2.6 µM; 4,700 tested, 16% active;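 active = inhibition above a cutoff derived from the DMSO control wells, cut at about 28% in these data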;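 also: 0% = MITF dimer wells with DMSO only; inhibitors lower the bead chemiluminescence by keeping MITF from dimerizing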
AlphaScreen DR = AlphaScreen optical interference, dose response counter-screen; shares compounds with MITF inh; AlphaScreen optical interference counterscreen, cell-free; IC50, µM; 480 tested, 6% active; call rule not given here
AS interf ctr = optically interferes with AlphaScreen signal | shares compounds with MITF inh | AID 1259376 | 4,700 tested, 7.6% active | inhibition, % at 2.6 µM | LysRS AlphaScreen counterscreen, signal interference, triplicate;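 active = inhibition above a cutoff derived from the DMSO control wells, cut at about 30% in these data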
* hit, by the source's call. In the library only some 3.4% were active in any assay of this set; here they are far more common.

How did Cc1ccnc(NC(=S)NC(=O)c2ccc(Cl)cc2)c1 do in these assays?
GPR151 ag: -1; FBW7 activator: 0; MITF inh: 6; TEAD-YAP inh: -56

How did CC(=O)Oc1ccccc1C(=O)Nc1ccc(S(=O)(=O)NC(C)(C)C)cc1 do in these assays?
GPR151 ag: -1; FBW7 activator: 0; MITF inh: 16; TEAD-YAP inh: -10

Results for COc1ccc(OC)c(CN2CCN(Cc3ccccc3C(F)(F)F)CC2)c1 ?
GPR151 ag: -1; FBW7 activator: 0; MITF inh: 71*; TEAD-YAP inh: -1; MITF inh conf: 9; AS interf ctr: -5

What do the screens show for `COc1ccc(-c2noc(CN3CCCN(c4ccc(F)cc4)CC3)n2)c(OC)c1OC`?
GPR151 ag: 0; FBW7 activator: 0; MITF inh: 6; TEAD-YAP inh: -16

Results for OC(CNCCN1CCOCC1)COC1CCCc2ccccc21 (centres undefined) ?
GPR151 ag: 0; FBW7 activator: 0; MITF inh: 73*; TEAD-YAP inh: 7; MITF inh conf: 13; AS interf ctr: 15

What do the screens show for `O=C(COC(=O)Cc1csc(-c2cccc(Cl)c2)n1)Nc1ccc2c(c1)OCO2`?
GPR151 ag: -1; FBW7 activator: 0; MITF inh: 18; TEAD-YAP inh: 8

What do the screens show for `Cc1cc(Cl)ccc1OCC(=O)Nc1ccc(Cl)cn1`?
GPR151 ag: 0; FBW7 activator: 0; MITF inh: 9; TEAD-YAP inh: -29

What do the screens show for `O=[N+]([O-])c1ccccc1CN1CCN(C/C=C/c2ccccc2)CC1`?
GPR151 ag: 1; FBW7 activator: 0; MITF inh: 58*; TEAD-YAP inh: 11; MITF inh conf: 8; AS interf ctr: 25

How did COc1cc(/C=C/C(=O)Nc2nnc(C(F)(F)F)s2)cc(OC)c1OC do in these assays?
GPR151 ag: -1; FBW7 activator: 0; MITF inh: 52*; TEAD-YAP inh: 10; MITF inh conf: 5; AS interf ctr: 13

What do the screens show for `COc1cc(OC)c(OC)cc1CN1CCN(Cc2cccn2C)CC1`?
GPR151 ag: -1; FBW7 activator: -1; MITF inh: 63*; TEAD-YAP inh: -4; MITF inh conf: 13; AS interf ctr: 18

What do the screens show for `CC1CCCCN1c1ccc(N2C(=O)C3C4C=CC(C4)C3C2=O)cc1[N+](=O)[O-]` (centres undefined)?
GPR151 ag: -1; FBW7 activator: 0; MITF inh: 6; TEAD-YAP inh: 1

What do the screens show for `CC(=O)c1ccc(NC(=O)CSc2nnc(-c3ccncc3)n2CCCN(C)C)cc1`?
GPR151 ag: 0; FBW7 activator: 0; MITF inh: 71*; TEAD-YAP inh: -13; MITF inh conf: 7; AS interf ctr: 10

Results for O=C(Nc1ccc2c(c1)OCO2)N1CCC(Cn2cnc3ccccc32)CC1 ?
GPR151 ag: 0; FBW7 activator: 0; MITF inh: 10; TEAD-YAP inh: -34

How did O=C(Nc1ccc(OC(F)(F)F)cc1)c1nn2c(C(F)(F)F)cc(-c3ccccc3)nc2c1Cl do in these assays?
GPR151 ag: -1; FBW7 activator: 0; MITF inh: 10; TEAD-YAP inh: 6

How did CN=C1SC(CC(=O)Nc2cccc(C(=O)O)c2)C(=O)N1C (centres undefined) do in these assays?
GPR151 ag: 3; FBW7 activator: 0; MITF inh: 53*; TEAD-YAP inh: 10; MITF inh conf: 36*; AlphaScreen DR: >6.5; AS interf ctr: 9

Results for NC(=O)CSc1nnc2c3ccccc3n(CCc3ccccc3)c2n1 ?
GPR151 ag: 0; FBW7 activator: 0; MITF inh: 53*; TEAD-YAP inh: -4; MITF inh conf: 7; AS interf ctr: -6

How did O=C(C1CCCN(Cc2ccco2)C1)N1CCCCCC1 (centres undefined) do in these assays?
GPR151 ag: 3; FBW7 activator: 0; MITF inh: 54*; TEAD-YAP inh: 2; MITF inh conf: 5; AS interf ctr: -2

What do the screens show for `C=CCOC(=O)c1[nH]c2c(c1C)C(=O)CC(c1ccc(OC)cc1)C2` (centres undefined)?
GPR151 ag: 1; FBW7 activator: 0; MITF inh: 1; TEAD-YAP inh: -35

What do the screens show for `CCN(CCN(C)C)Cc1ccc(Cl)c(Cl)c1`?
GPR151 ag: 1; FBW7 activator: 0; MITF inh: 54*; TEAD-YAP inh: -5; MITF inh conf: 3; AS interf ctr: -5

What do the screens show for `Cn1c2ccccc2c2ccc(C(=O)N3CCn4c(CO)nnc4C3)cc21`?
GPR151 ag: -1; FBW7 activator: 0; MITF inh: -10; TEAD-YAP inh: -3

How did COc1ccc(C(=O)N2CCN(Cc3ccc(Cl)cc3)CC2)cc1OC do in these assays?
GPR151 ag: 0; FBW7 activator: 0; MITF inh: 53*; TEAD-YAP inh: 13; MITF inh conf: -4; AS interf ctr: 8

Results for O=C(c1ccccc1F)N1CCN(Cc2cccc(F)c2)CC1 ?
GPR151 ag: 1; FBW7 activator: 0; MITF inh: 54*; TEAD-YAP inh: -6; MITF inh conf: -3; AS interf ctr: 4

Results for CC(=O)N1CCN(Cc2ccc(Br)s2)CC1 ?
GPR151 ag: -2; FBW7 activator: 0; MITF inh: -11; TEAD-YAP inh: 4

Results for O=C(Nc1ccc(-n2cccn2)cc1)C1CC12CCN(C(=O)/C=C/c1ccccn1)CC2 (centres undefined) ?
GPR151 ag: 0; FBW7 activator: 0; MITF inh: 7; TEAD-YAP inh: 21

What do the screens show for `Cc1cc(C)c(C)c(S(=O)(=O)N2CCN(c3cccc(C(F)(F)F)c3)CC2)c1C`?
GPR151 ag: 2; FBW7 activator: 0; MITF inh: 63*; TEAD-YAP inh: -3; MITF inh conf: 4; AS interf ctr: 17

How did O=c1c2c3c(sc2nc2n1CCCCC2)CCC3 do in these assays?
GPR151 ag: 0; FBW7 activator: 0; MITF inh: 71*; TEAD-YAP inh: -26; MITF inh conf: -5; AS interf ctr: 0

How did O=C1C2C3C=CC(C3)C2C(=O)N1c1ccc2c(c1)CCC2 (centres undefined) do in these assays?
GPR151 ag: 0; FBW7 activator: 0; MITF inh: 79*; TEAD-YAP inh: -5; MITF inh conf: 4; AS interf ctr: 12

What do the screens show for `Cc1cnc(Nc2ccc(-n3ccnc3)cc2)nc1Nc1ccccc1`?
GPR151 ag: 2; FBW7 activator: 0; MITF inh: 52*; TEAD-YAP inh: 37*; MITF inh conf: -13; AS interf ctr: -1

Results for O=C(CSc1nc(NCc2ccco2)c2ccccc2n1)N1CCN(c2ccccc2)CC1 ?
GPR151 ag: 0; FBW7 activator: 0; MITF inh: 52*; TEAD-YAP inh: 17; MITF inh conf: 3; AS interf ctr: 1

Results for CN1C(=O)C(=Cc2ccc(-c3ccc4c(c3)COC4=O)o2)C(=O)N(C)C1=O ?
GPR151 ag: -1; FBW7 activator: 0; MITF inh: 17; TEAD-YAP inh: -4
